# Reference: ChEMBL document CHEMBL3988442, “University of Dundee, Small-Polar-MMV Screening Library” (2021)
# Screen size: about 38,000 compounds; about 1,200 (3.2%) showed an effect of 50% or more. The median lay at about -58%. This is one part of a sample in which strong results are shown more often than they occur.
# Test system: Plasmodium falciparum
# Test: Calibr Malaria Delayed Death Assay SOP
# Type: functional, organism-based
# Parameters: scale not given: in the data most compounds retested in dose-response had high values
# Conditions: concentration 4.99e-06 (unit not given; other assays of the set use mol/L)
row,SMILES,Percent Effect
1,Cn1cnc2c(N3CCCC3)nc(C3CCN(CC4CC4)CC3)cc21.O=C(O)C(F)(F)F.O=C(O)C(F)(F)F,68.79%
2,COC(=O)CCCC(=O)N1CCCCC1c1ccc(F)cc1 (stereo not drawn),-184.4%
3,CO[C@@H]1CCN(Cc2ccoc2)C[C@@H]1Cc1ccccc1.O=C(O)C(F)(F)F,88.6%
4,Cc1c(C(C)NC2CSCCSC2)cnn1-c1ccc(F)cc1F (stereo not drawn),-8.599%
5,CC(=O)N1CCCC1c1cccc(Cc2ccccc2Cl)n1 (stereo not drawn),-62.89%
6,OCCNc1nc(NCc2cccnc2)nc2nccnc12,-78.22%
7,Oc1ccc(Cl)cc1CNCc1ccccc1Cl,75.8%
8,O=S1(=O)CCN2C(=N1)Oc1ccc(S(=O)(=O)N3CCCC3)cc12,-88.45%
9,CCc1ccc2nc(C)cc(C(=O)NC[C@@H]3CCNC[C@H]3O)c2c1,-50.87%
10,Cc1ccc(C(=O)NCc2cc(F)ccc2N2CCCN(C)CC2)o1,33.96%
11,COCCN1CCC(NCc2cccc(F)c2)C1 (stereo not drawn),-58.84%
12,N#Cc1cccnc1OC1CCN(S(=O)(=O)c2ccc(F)c(Cl)c2)CC1,-120.1%
13,Cc1cc(F)cc2c(N3CCC(S(N)(=O)=O)CC3)c(C#N)cnc12,-75.95%
14,CCc1nc(C2CCCN2Cc2cnc(C)cn2)no1 (stereo not drawn),-15.63%
15,Cn1ccc(CN2CCC(c3ccccc3)CC2)cc1=O,20.97%
16,CCOc1c(F)cccc1C(=O)N(CC)C(C)c1cccnc1 (stereo not drawn),-44.59%
17,CC1(C)CN(C(CNS(N)(=O)=O)c2ccc(Cl)cc2)CCO1 (stereo not drawn),-0.7806%
18,O=C(C1CCCCC1)N1CCC(c2n[nH]c3nccnc23)CC1,-76.32%
19,Clc1ccc(CN2CCC(C3CCN(Cc4cccnc4)CC3)C2)cc1 (stereo not drawn),62.84%
20,CCOc1ccc(C(=O)n2cccn2)cc1,-77.79%

row,SMILES,Percent Effect
1,CN(C)c1no[n+]([O-])c1-c1ccccc1,-137.1%
2,CCCC(=O)N1CCC(N2CC[C@@](O)(CCOC)[C@H](C)C2)CC1,-32.76%
3,CN1CCN(Cc2nnc(C3CCN(C(CO)CO)CC3)n2C)CC1,-107%
4,Fc1cnc(N2CCCC3(CCN(c4ncccn4)C3)C2)nc1 (stereo not drawn),-118%
5,N#Cc1cc(F)c(NCc2ccc(F)cc2)c(F)c1,-56.06%
6,Cc1cc(C)n(CC(C)NCCn2nc(C)c(Cl)c2C)n1 (stereo not drawn),-54.04%
7,Cn1ccnc1CN1CCC2(CC1)CN(Cc1cccnc1)C(=O)CO2.O=C(O)C(F)(F)F.O=C(O)C(F)(F)F,-38.55%
8,CCCNCc1ncc(C)c(OC)c1C,-91.87%
9,CCc1nccn1-c1cncc(C2CCCN2Cc2ccccn2)n1 (stereo not drawn),-28.75%
10,c1ncn(CC2CCCN(Cc3noc(C4CC4)n3)C2)n1 (stereo not drawn),-140.8%
11,Cc1ccc(CN(C)C(=O)c2ccc(NC3CC3)nc2)o1,-155.8%
12,Cc1ccc(CN2CCC3(CCCN(Cc4ccc(F)c(F)c4)C3)C2)o1 (stereo not drawn),25.14%
13,O=C(CCOc1cccc(F)c1)N1CCCC1Cn1cccn1 (stereo not drawn),-132.8%
14,CC(O)(CN1CCC2(CC1)OCCO2)c1cccc(C(F)(F)F)c1 (stereo not drawn),-10.61%
15,O=C(NC[C@@H]1CCCO1)c1cccnc1N1CCCC1c1ccccn1 (stereo partly drawn),-159.2%
16,CSCC(=O)N1CCOC(c2nc(C(C)C)n[nH]2)C1 (stereo not drawn),-97.79%
17,CN1CCC(N(Cc2ccco2)S(=O)(=O)c2cc(Br)ccc2Br)CC1,75.01%
18,COc1ncc(-c2cc(NC3CCCC3)nc3[nH]ccc23)c(OC)n1,74.29%
19,COCC(=O)N(Cc1ccc2[nH]ccc2c1)C1CC1,-74.09%
20,Fc1ccc(CN2C[C@@H]3OCCN(CCN4CCCC4)[C@@H]3C2)cc1.O=C(O)C(F)(F)F.O=C(O)C(F)(F)F.O=C(O)C(F)(F)F,-79.23%

row,SMILES,Percent Effect
1,Cc1nc2c(c(NC(C)c3nnn[nH]3)n1)Cc1ccccc1OC2 (stereo not drawn),-22.04%
2,Cc1cc(F)ccc1-n1cc(O)c(C(N)=O)n1,-184.1%
3,O=C(O)C(F)(F)F.O=C(O)c1cc(NS(=O)(=O)c2ccc(Cl)s2)ccc1N1CCOCC1,-83.84%
4,O=C(O)C1(O)CCN(c2ccnc3c(C(F)(F)F)cccc23)CC1,-178.3%
5,O=C(c1cccnc1O)N(CCO)Cc1cc(Br)ccc1F,-29.02%
6,c1csc(N2CCN(Cc3cc4n(n3)CCNC4)CC2)n1,-68.56%
7,Cc1ccnc(NC(=O)C2CCN(CCCn3ccnc3C)CC2)c1,23.63%
8,O=c1[nH]nc2c(S(=O)(=O)N3CCOCC3)cccn12,-183.8%
9,Clc1cccc(CNC2CCN(CCc3ccncc3)CC2)c1,91.89%
10,CCO[C@H]1COC[C@@H]1NC(=O)CCc1nc(-c2ccccc2)no1,-93.65%
11,Cc1cc(C(=O)Nc2cccn(Cc3ccc(F)cc3)c2=O)on1,-10.66%
12,c1ccc(CN2CCC3(COCc4cnc(NCC5CC5)nc43)C2)cc1 (stereo not drawn),50.22%
13,CC(c1cc(F)ccc1F)N1CCN(Cc2nccn2C)CC1 (stereo not drawn),-48.8%
14,CN(C)C(=O)N1CCC2(CC(=O)N(c3cccc(C#N)c3)C2)C1 (stereo not drawn),-56.91%
15,COc1cccc(CN2CCCCC2CN2CCOCC2)c1F (stereo not drawn),2.016%
16,Cc1nc(C2CCNCC2)cc(N(C)Cc2cc3cc(F)ccc3[nH]2)n1,75.18%
17,CC(=O)N1CC[C@H]2[C@H](C[C@@H](CN3CCCC3)N2c2nccs2)C1.O=C(O)C(F)(F)F.O=C(O)C(F)(F)F,-53.97%
18,Cc1cnn(CC(C)NCc2nc(-c3cccs3)no2)c1 (stereo not drawn),-78.64%
